Calls of active or inactive are those of the source. How the source made its calls: active means hit-call score of the fitted dose curve at least 0.9, where 1 is the maximum; inactive means score below 0.9.
The compounds below were run against human Opioid Receptor NOP (ORL1) Agonism, OPRL1 (gene 4987) (UniProt P41146) (assay: ERF_FR_GPCR_hOPRL1: Eurofins (ERF) G Protein-Coupled Receptor (GPCR) Radioligand Binding LeadHunter Assay for human Opioid Receptor NOP (ORL1) Agonism).
Description: ERF_FR_GPCR_hOPRL1 is a biochemical, single-readout assay that uses extracted gene-proteins in a cell-free assay. Measurements were taken 1 hour after chemical dosing in a 96-well plate. See NOP (ORL1) Human Opioid GPCR Binding (Agonist Radioligand) Assay, Cerep.ERF_FR_GPCR_hOPRL1 is an assay component calculated from the ERF_FR_GPCR_hOPRL1 assay. It is designed to measure radioligand binding using a type of binding reporter as detected by scintillation counting with radiometry technology.Data from the assay component ERF_FR_GPCR_hOPRL1 was analyzed at the assay endpoint, ERF_FR_GPCR_hOPRL1, in the positive analysis fitting direction relative to DMSO as the negative control and baseline of activity. Using a type of binding reporter, gain-of-signal activity can be used to understand changes in binding as they relate to gene OPRL1. To generalize the intended target to other relatable targets, this assay endpoint is annotated to the gpcr intended target family, where the subfamily is opioid.
Human cells are incubated for 60 minutes at room temprature with [3H]nociceptin ligand (0.1 nM) and Nociceptin as control inhibitor. Test Sample Requirements: Minimum for 1) Screen: 60 ul of 10 mM stock -OR- 1 mg (pre-weighed) for 10 uM final testing. 2) Dose Response: 90 ul of 10 mM stock -OR- 1 mg (pre-weighed) for a top concentration at 10 uM.

human Opioid Receptor NOP (ORL1) Agonism, OPRL1 (gene 4987), sequence (P41146 whole entry, looked up): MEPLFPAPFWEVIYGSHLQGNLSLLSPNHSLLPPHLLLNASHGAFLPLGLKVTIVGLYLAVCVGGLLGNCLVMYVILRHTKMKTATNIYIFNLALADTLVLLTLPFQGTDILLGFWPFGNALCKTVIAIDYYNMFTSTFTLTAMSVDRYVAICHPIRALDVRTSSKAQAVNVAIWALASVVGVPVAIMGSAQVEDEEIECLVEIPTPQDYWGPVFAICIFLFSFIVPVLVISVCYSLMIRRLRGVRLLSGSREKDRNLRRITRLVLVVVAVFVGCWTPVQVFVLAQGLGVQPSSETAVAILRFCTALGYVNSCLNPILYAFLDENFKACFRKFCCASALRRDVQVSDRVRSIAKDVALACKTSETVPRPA

| Structure (SMILES) | outcome | AC50 |
| --- | --- | --- |
| COc1cc(CCC(=O)CC(=O)CCc2ccc(O)c(OC)c2)ccc1O | inactive |  |
| COc1cc(/C=C/C(=O)CC(=O)/C=C/c2ccc(O)c(OC)c2)ccc1O |  | 5 µM (active) |
| O=C(/C=C/c1ccc(O)cc1)CC(=O)/C=C/c1ccc(O)cc1 |  | 3.86 µM (active) |
| CCCCC[C@H](O)CC(=O)CCc1ccc(O)c(OC)c1 | inactive |  |

— PubChem BioAssay AID2284169 (EPA ToxCast)
